Screening results (PubChem)
Pf Dd2 growth – inhibitors of Plasmodium falciparum Dd2 growth; P. falciparum Dd2 growth, SYBR Green, 72 h; Potency, µM (highest dose often 28.9 µM), hits mostly inhibitors; 120,000 tested, 4.3% active; AID 1347417; active = well fitted inhibition curve with a large enough effect; also: nearly all actives have a fitted effect of over 65% in size
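Infected erythrocytes (Dd2, 0.3% parasitemia, 2.5% hematocrit final) are added to compound in RPMI-1640/Albumax II medium, grown 72 h at 37C in low oxygen, then lysed with saponin/Triton-X containing SYBR Green and read by fluorescence.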
Each line names hits and unclear results; the compound was inactive in the other large screens. The sample as a whole holds a higher share of hits than the screen did.

CC(C)NC(=O)N1CCC2(CC1)CC(N1CCOCC1)CCO2 (centres undefined)	none
COc1ccc(OC)c(S(=O)(=O)N2CCC(n3cnnc3C)CC2)c1	none
CC(C)CCNC[C@H]1O[C@H](Cc2cc(-c3ccc(F)cc3)on2)CC[C@@H]1O	Pf Dd2 growth 3.55µM
CC(=O)NC[C@H]1O[C@H](Cc2cc(-c3ccc(F)cc3)on2)CC[C@@H]1O	none
CC1CCc2c(sc(NC(=O)C3c4ccccc4Oc4ccccc43)c2C(=O)OC(C)C)C1 (centres undefined)	none
FC(F)(F)CN1C2CCC1CN(c1nnnn1-c1ccccc1)C2	none
CN1C(=O)c2cccn2CC1CNC(=O)CCc1c[nH]c2ccccc12 (centres undefined)	none
COc1ccc2c(c1)C1(CCN(C(=O)CCc3ccccc3)C1)C(=O)N2C (centres undefined)	none
COCc1cc(C[C@@H]2CC[C@H](O)[C@@H](CNCc3ccccc3)O2)no1	none
COc1ccc(C(=O)N2CCCC(n3cc(-c4noc(C)n4)nn3)C2)cc1 (centres undefined)	none
COc1ccc(NC(=O)N2CCc3c([nH]c4ccc(OC)cc34)C2c2ccc(OC)cc2)cc1 (centres undefined)	Pf Dd2 growth 4.5µM
Cc1ccccc1NC(=O)c1c(C)oc2ccc(O)c(CN3CCCCCC3)c12	Pf Dd2 growth 2.5µM
COc1ccc(-c2c(C)c3ccc(O)c(CN4CCOCC4)c3oc2=O)cc1	Pf Dd2 growth 8.9µM
COc1ccc(CN2CCOC[C@H](Oc3ccccc3)C2)cc1	Pf Dd2 growth 7.1µM
Cc1ccc(-c2nnc(C3CN(C(=O)c4ccco4)CC34CCOCC4)o2)cc1 (centres undefined)	none
CCc1cccc(C)c1NC(=O)Nc1csc2c1CCCC2	none
Cc1ccc(Cn2ccn(Cc3cccc(C(F)(F)F)c3)c(=O)c2=O)cc1	none
Cn1nc(-c2ccc(F)cc2)cc1[C@H]1CN2CC[C@H]1C[C@@H]2COC(=O)Nc1cccc(C(F)(F)F)c1	none
CCNC(=O)NC[C@H]1C[C@@H]2CCN1C[C@@H]2c1cc(-c2cccs2)nn1C	none
COc1cccc(C(=O)NCC2CCCN(Cc3cnn(C)c3C)C2)c1OC (centres undefined)	none
N#Cc1ccc(CN2C[C@@H](CO)[C@H](NC(=O)c3ccccc3)C2)cc1	none
COc1ccc(CN2C[C@@H](CO)[C@H](NC(=O)C3CCC3)C2)cc1	none
CC(C)CCNC(=O)Cn1cc(S(=O)(=O)Cc2ccc(F)cc2)c2ccccc21	none
Cn1nccc1CN1CCC2(Cc3ccccc3NC2=O)C1 (centres undefined)	none
CCc1cc(N2CCC(N3CCSCC3)CC2)n2nccc2n1	none
Cn1cc(CN2C[C@@H]3C[C@H](C2)c2ccc(NC(=O)c4cccs4)c(=O)n2C3)c2ccccc21	Pf Dd2 growth 7.94µM
COc1ccc(N2CCN(C(=O)[C@H]3CCC[C@H]3NC(=O)c3cnc(C)cn3)CC2)cc1	none
CCn1nccc1C(=O)N1CCN(Cc2ccc(=O)n(C)c2)CC1	none
CCOCCOC1CCN(C(=O)c2sccc2C)CC1	none
CCNC(=O)N1CCc2nc(OCCOC)ccc2C1	none
CCn1c(CN2CCC(C)CC2)nc2cc(NC(=O)c3cccc([N+](=O)[O-])c3)ccc21	Pf Dd2 growth 6.3µM
COc1ccc(NC(=O)c2c(C)oc3ccc(O)c(CN4CCCCCC4)c23)cc1Cl	Pf Dd2 growth 0.35µM
COc1ccc(-c2nc3sc(CCNC(=O)c4ccc(C(C)(C)C)cc4)c(C)n3n2)cc1	Pf Dd2 growth 1.1µM
COc1cccc([C@@H]2CCN(Cc3ccc(NC(C)=O)cc3)C[C@H]2O)c1	none
C#CCN(C)CC[C@@H]1CC[C@H](O)[C@@H](C(=O)N(C)Cc2ccccc2)O1	none
CCc1ccc(S(=O)(=O)N[C@@H]2COCC[C@H]2Oc2ccccn2)s1	none
COc1cccc(CN2CC[C@@H]3C(=O)NCCCCCCN(Cc4ccncc4)[C@@H]3C2)n1	Pf Dd2 growth 4µM
COC(=O)CCC(=O)N1CCCC(N2CCN(c3cccc(Cl)c3)CC2)C1 (centres undefined)	none
CCn1ccc(C(=O)N2CCC(c3nn(C)c(=O)n3CCc3ccccc3)CC2)n1	none
COc1cccc([C@@H]2CCN(Cc3[nH]c4ccccc4c3C)C[C@H]2O)c1	Pf Dd2 growth 0.89µM
COC[C@@H]1CN(Cc2c(OC)cccc2OC)C[C@H]1c1ccncc1	Pf Dd2 growth 4.47µM
Cc1cc(Cl)ccc1-c1cccc(C=O)c1	none
CCC(=O)Nc1ccc2nnc(-c3ccc(C(=O)Nc4ccc5c(c4)OCCO5)cc3)n2c1	Pf Dd2 growth 0.28µM
CCC1CN(Cc2cn(Cc3ccccc3)nc2-c2cc3ccccc3o2)CCO1 (centres undefined)	Pf Dd2 growth 10µM
COc1cccc(NC(=O)NC[C@H]2O[C@H](Cc3cc(-c4ccc(F)cc4)on3)CC[C@@H]2O)c1	none
Cc1ccc(C(=O)N2C[C@@H](Oc3ccccc3)C[C@@H]2C(=O)N2CCOCC2)cn1	none
CCC(=O)N(C1CCOCC1)C1CCN(S(=O)(=O)c2ccccc2CC)CC1	none
O=C(Cn1c(-c2cccs2)cc2ccccc21)NCCCN1CCN(c2ccccc2F)CC1	Pf Dd2 growth 8.91µM
CCc1ccc(CNC(=O)Cn2c(-c3cccs3)cc3cc(F)ccc32)cc1	none
COc1ccc(OC)c(NC(=O)CN2C(=O)c3ccccc3Sc3ccc(C(=O)N4CCCC4)cc32)c1	Pf Dd2 growth 10µM
COCCn1c(SCC(=O)c2c(C)[nH]c3ccccc23)nc2cc(C(=O)NC(C)C)ccc2c1=O	none
O=C(c1cccc2[nH]ccc12)N1CC[C@@H]2COCCN(Cc3cccnc3)[C@@H]2C1	none
NC(=O)C1(N2CCCCC2)CCN(C(C(=O)O)c2ccc(N)c(F)c2)CC1 (centres undefined)	none
COc1cc(NC(=O)Cn2c(N3CCc4ccccc4C3)nc(C)cc2=O)cc(OC)c1OC	none
O=C1NCCCCCCN(Cc2ccncc2)[C@@H]2CN(Cc3cccnc3)CC[C@H]12	none
COCCOc1cc(=O)n2c(c1C(=O)NC1CCCCCC1)CCOCC2	none
c1ccc(OCCC2CCNC2)cc1 (centres undefined)	none
Cn1nnnc1SCCNCc1ccccc1Cl	none
Cc1c(Cl)cccc1NC(=O)c1cnc(-c2ccccc2)nc1-c1ccncc1	none
O=C1NCCCCCCN(Cc2ccncc2)[C@@H]2CN(C3CCOCC3)CC[C@@H]12	none
COc1ccc(-c2cccc3c2CCNC3)cc1OC	Pf Dd2 growth 11.2µM
CCOc1ccc(NC(=O)N2CCc3cc(OC)c(OC)cc3C2CNC(=O)NC(C)C)cc1 (centres undefined)	none
Cc1ccc(N2CCN(C(=O)C3CC(=O)N(c4n[nH]c5cccc(F)c45)C3)CC2)c(C)c1 (centres undefined)	none
Cn1nc(-c2ccc3ccccc3c2)cc1[C@H]1CN2CC[C@H]1C[C@@H]2CNC(=O)NCc1ccccc1	Pf Dd2 growth 7.9µM
COc1ccc(N2CCN(C(CNC(=O)CC(C)C)c3ccc4c(c3)OCO4)CC2)cc1 (centres undefined)	Pf Dd2 growth 5.6µM
O=C(Nc1ccc(F)c(Cl)c1)C1CCN(C(=O)c2ccc(F)cc2)CC1	none
COCCN1CCNc2nc(COc3cccc(C(F)(F)F)c3)n(Cc3ccccc3)c2C1=O	none
COc1cccc(CN2CCCC3(CCN(S(=O)(=O)N(C)C)C3)C2=O)c1 (centres undefined)	none
Cc1ccc(C(=O)NC(C(=O)N2CCCC2)C2CCN(C(=O)c3ccc4c(c3)OCO4)CC2)cc1 (centres undefined)	none
COCCc1nncn1C1CCN(S(=O)(=O)c2ccccc2C(F)(F)F)CC1	none
O=C(c1ccc(F)c(F)c1)N1CCCC(c2noc(COc3ccccc3F)n2)C1 (centres undefined)	none
COCCNC(=O)[C@@H]1C[C@H](Oc2ccccc2)CN1C(=O)c1cccn1C	none
COc1cc(CNCCSc2nnnn2C)ccc1OCc1ccc(F)cc1	none
COc1ccc(CN2CC3(CCN(C(=O)c4cccs4)CC3)C2=O)cc1	none
COc1ccccc1C(=O)N1CCCN(Cc2ccc3c(c2)OCO3)c2ccccc21	none
CCN(Cc1noc(C2CCC2)n1)C(=O)C1CCN(c2ccccc2)C1=O (centres undefined)	none
